Source: PubChem BioAssay (EPA / NIEHS)
Inconclusive results are not listed. Activity calls are given as the source filed them. The calls were made as follows, unless noted: active = hit-call score of the fitted dose curve at least 0.9, where 1 is the maximum; inactive = score below 0.9.

Experiments:
[1] = BSK_3C_TissueFactor: BioMAP Diversity Plus: 3C Assay for Tissue Factor Biomarker Activity (AID 2282997); conditions: BioMAP 3C HUVEC, tissue factor biomarker readout; actives raise or lower the signal
Method in brief: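 ELISA read-out of Tissue Factor levels on human umbilical vein endothelium collected 24 h after chemical dosing. Gain or loss of signal was fitted relative to DMSO.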

[2] = BSK_3C_VCAM1: BioMAP Diversity Plus: 3C Assay for Vascular cell adhesion molecule 1 (VCAM1) Biomarker Activity (AID 2282999); conditions: BioMAP 3C HUVEC, VCAM1 ELISA, cytokine-stimulated; actives raise or lower the signal
Method in brief: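 Endothelial cells from human umbilical vein are treated with test chemical. At 24 h, VCAM-1 is measured by ELISA, and responses in either direction are fitted relative to DMSO.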

[3] = BSK_4H_Eotaxin3: BioMAP Diversity Plus: 4H Assay for Eotaxin 3 Biomarker Activity (AID 2283000); conditions: primary human endothelial cells (HUVEC); actives raise or lower the signal
Method in brief: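 Chemicals were added to human umbilical vein endothelium cultures, and Eotaxin-3 was quantified by ELISA at 24 h. Values were derived by bidirectional fitting with DMSO serving as negative control and activity baseline.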

[4] = read-out: Intercellular Adhesion Molecule 1 (ICAM1), ICAM1 (gene 3383); assay: BSK_3C_ICAM1: BioMAP Diversity Plus: 3C Assay for Intercellular Adhesion Molecule 1 (ICAM1) Biomarker Activity (AID 2283003); conditions: primary human endothelial cells (HUVEC); actives raise or lower the signal
Method in brief: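 Primary human umbilical vein endothelial cells in the BioMAP 3C system were exposed to chemicals for 24 h, then ICAM-1 was quantified by ELISA. Activity was fitted bidirectionally against the DMSO negative control baseline.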

[5] = read-out: Urokinase-type plasminogen activator receptor (uPAR), PLAUR (gene 5329); assay: BSK_4H_uPAR: BioMAP Diversity Plus: 4H Assay for Urokinase-type plasminogen activator receptor (uPAR) Biomarker Activity (AID 2283030); conditions: primary human endothelial cells (HUVEC); actives raise or lower the signal
Method in brief: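 Cell-surface uPAR ELISA signal, measured 24 h after dosing human umbilical vein endothelial cells, was analyzed with bidirectional fitting relative to DMSO. Parallel SRB staining of total protein tracked overt cytotoxicity.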

[6] = read-out: Vascular endothelial growth factor receptor 2 (Homo sapiens) (UniProt P35968); assay: BSK_4H_VEGFRII: BioMAP Diversity Plus: 4H Assay for Vascular endothelial growth factor receptor 2 (VEGFR2) Biomarker Activity (AID 2283031); conditions: primary human endothelial cells (HUVEC); actives raise or lower the signal;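 as to AC50: cell-surface VEGFR2 protein level quantified by ELISA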
Method in brief: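 ELISA read-out of VEGFRII in primary human umbilical vein endothelium, taken 24 h after chemical treatment. Responses are expressed relative to DMSO, with bidirectional fitting.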

[7] = read-out: Macrophage colony-stimulating factor (MCSF), CSF1 (gene 1435); assay: BSK_CASM3C_MCSF: BioMAP Diversity Plus: CASM3C Assay for Macrophage colony-stimulating factor (MCSF) Biomarker Activity (AID 2283044); conditions: primary human coronary artery smooth muscle cells; actives raise or lower the signal;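 also: M-CSF protein amount quantified by ELISA after 24 h exposure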
[8] = read-out: Low-density lipoprotein receptor (LDLR), LDLR (gene 3949); assay: BSK_CASM3C_LDLR: BioMAP Diversity Plus: CASM3C Assay for Low-density lipoprotein receptor (LDLR) Biomarker Activity (AID 2283045); conditions: primary human coronary artery smooth muscle cells; actives raise or lower the signal;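 also: LDLR protein level on the cell surface quantified by ELISA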
[9] = read-out: Monokine induced gamma interferon (MIG), CXCL9 (gene 4283); assay: BSK_CASM3C_MIG: BioMAP Diversity Plus: CASM3C Assay for Monokine induced gamma interferon (MIG) Biomarker Activity (AID 2283048); conditions: primary human coronary artery smooth muscle cells; actives raise or lower the signal;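 also: MIG protein level measured by ELISA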
[10] = read-out: Tissue Factor, F3 (gene 2152); assay: BSK_CASM3C_TissueFactor: BioMAP Diversity Plus: CASM3C Assay for Tissue Factor Biomarker Activity (AID 2283052); conditions: primary human coronary artery smooth muscle cells; actives raise or lower the signal;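 also: cell surface tissue factor protein level read by ELISA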
[11] = read-out: Monokine induced gamma interferon (MIG), CXCL9 (gene 4283); assay: BSK_hDFCGF_MIG: BioMAP Diversity Plus: hDFCGF Assay for Monokine induced gamma interferon (MIG) Biomarker Activity (AID 2283063); conditions: primary human foreskin fibroblasts; actives raise or lower the signal
Method in brief: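 Chemicals were added to primary human foreskin fibroblast cultures, which were sampled 24 h later. MIG levels were then quantified by ELISA and responses fitted in both directions relative to DMSO.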

[12] = read-out: E-selectin (Homo sapiens) (UniProt P16581); assay: BSK_LPS_Eselectin: BioMAP Diversity Plus: LPS Assay for Eselectin Biomarker Activity (AID 2283077); conditions: primary human HUVEC with PBMC; actives raise or lower the signal
Method in brief: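 Primary human vascular co-culture (endothelium plus PBMC) was dosed with chemical, then E-selectin quantified by ELISA at 24 h. Endpoint values derive from bidirectional curve fitting relative to DMSO.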

[13] = read-out: Interleukin-8 (IL8), CXCL8 (gene 3576); assay: BSK_LPS_IL8: BioMAP Diversity Plus: LPS Assay for Interleukin-8 (IL8) Biomarker Activity (AID 2283078); conditions: primary human HUVEC with PBMC; actives raise or lower the signal
Method in brief: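 Readout is IL-8 by ELISA, taken 24 h after compounds were added to LPS-stimulated endothelial/PBMC co-cultures. Both increases and decreases relative to DMSO control were scored through bidirectional fitting.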

[14] = read-out: Monocyte Chemoattractant Protein-1 (MCP1), CCL2 (gene 6347); assay: BSK_LPS_MCP1: BioMAP Diversity Plus: LPS Assay for Monocyte Chemoattractant Protein-1 (MCP1) Biomarker Activity (AID 2283081); conditions: primary human HUVEC with PBMC; actives raise or lower the signal;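 as to AC50: secreted MCP-1 protein quantified by ELISA in culture supernatant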
Method in brief: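 Human endothelial–PBMC co-cultures were dosed with chemical, then LPS-driven MCP-1 levels were quantified by ELISA at 24 h. Activity in either direction was fitted versus DMSO negative control.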

[15] = read-out: Tissue Factor, F3 (gene 2152); assay: BSK_LPS_TissueFactor: BioMAP Diversity Plus: LPS Assay for Tissue Factor Biomarker Activity (AID 2283084); conditions: primary human HUVEC with PBMC; actives raise or lower the signal
Method in brief: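 ELISA signal for cell-surface Tissue Factor (CD142) was read 24 h after compound dosing of an LPS-stimulated human endothelial–PBMC primary co-culture. Gain or loss of signal was scored relative to DMSO.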

[16] = read-out: CD40, CD40 (gene 958); assay: BSK_SAg_CD40: BioMAP Diversity Plus: SAg Assay for CD40 Biomarker Activity (AID 2283088); conditions: primary human HUVEC with PBMC; actives raise or lower the signal
Method in brief: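 Compounds were dosed onto a human primary endothelial–PBMC co-culture, and after 24 h CD40 was quantified by ELISA using a fluorescence signal. Activity in either direction was fitted relative to DMSO.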

[17] = read-out: E-selectin (Homo sapiens) (UniProt P16581); assay: BSK_SAg_Eselectin: BioMAP Diversity Plus: SAg Assay for Eselectin Biomarker Activity (AID 2283091); conditions: primary human HUVEC with PBMC; actives raise or lower the signal
Method in brief: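 Co-culture: HUVEC + PBMC. Dose compound; 24 h. ELISA for E-selectin. Bidirectional fit vs DMSO.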

[18] = read-out: Interleukin-8 (IL8), CXCL8 (gene 3576); assay: BSK_SAg_IL8: BioMAP Diversity Plus: SAg Assay for Interleukin-8 (IL8) Biomarker Activity (AID 2283094); conditions: primary human HUVEC with PBMC; actives raise or lower the signal
Method in brief: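 Human umbilical vein endothelial cells co-cultured with peripheral blood mononuclear cells; IL-8 measured by ELISA 24 h after chemical dosing. Bidirectional concentration-response fitting used DMSO as negative control and activity baseline.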

[19] = target: human Retinoic Acid Receptor beta (RARb), RARB (gene 5915) (UniProt P10826); assay: ATG_RARb_TRANS: Attagene TRANS-FACTORIAL HepG2 Assay for human Retinoic Acid Receptor beta (AID 2283004; active = hit-call score of the fitted dose curve at least 0.9, where 1 is the maximum)
Chain of human Retinoic Acid Receptor beta (RARb), RARB (gene 5915) (P10826 whole entry, looked up): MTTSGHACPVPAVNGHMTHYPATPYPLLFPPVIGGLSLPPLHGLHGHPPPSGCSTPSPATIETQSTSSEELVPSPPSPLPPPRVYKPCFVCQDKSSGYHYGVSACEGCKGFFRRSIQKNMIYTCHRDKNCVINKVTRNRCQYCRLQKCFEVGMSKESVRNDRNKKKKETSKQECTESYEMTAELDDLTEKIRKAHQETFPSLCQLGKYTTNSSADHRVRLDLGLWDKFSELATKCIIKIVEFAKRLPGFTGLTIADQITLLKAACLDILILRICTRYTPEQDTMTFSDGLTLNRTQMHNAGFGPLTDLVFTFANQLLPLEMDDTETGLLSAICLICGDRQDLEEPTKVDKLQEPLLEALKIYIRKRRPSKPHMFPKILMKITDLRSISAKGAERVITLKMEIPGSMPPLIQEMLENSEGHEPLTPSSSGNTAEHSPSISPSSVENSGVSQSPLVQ
Method in brief: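 Transient transfection of HepG2 with multiple reporter units → chemical dosing, 24 h → total RNA isolation → RT with oligo(dT) → reporter-specific PCR, 6-FAM primer extension, HpaI digest → capillary electrophoresis. Positive direction vs DMSO control.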

[20] = target: Retinoic acid receptor RXR-alpha (Homo sapiens) (UniProt P19793); assay: OT_NURR1_NURR1RXRa_0480: Odyssey Thera (OT) 8-hour HEK293T Protein Complementation Assay for Nurr1/retinoid X receptor (RXR) (AID 2283385; active = hit-call score of the fitted dose curve at least 0.9, where 1 is the maximum)
Chain of Retinoic acid receptor RXR-alpha (Homo sapiens) (P19793 whole entry, looked up, the tested form may be a part): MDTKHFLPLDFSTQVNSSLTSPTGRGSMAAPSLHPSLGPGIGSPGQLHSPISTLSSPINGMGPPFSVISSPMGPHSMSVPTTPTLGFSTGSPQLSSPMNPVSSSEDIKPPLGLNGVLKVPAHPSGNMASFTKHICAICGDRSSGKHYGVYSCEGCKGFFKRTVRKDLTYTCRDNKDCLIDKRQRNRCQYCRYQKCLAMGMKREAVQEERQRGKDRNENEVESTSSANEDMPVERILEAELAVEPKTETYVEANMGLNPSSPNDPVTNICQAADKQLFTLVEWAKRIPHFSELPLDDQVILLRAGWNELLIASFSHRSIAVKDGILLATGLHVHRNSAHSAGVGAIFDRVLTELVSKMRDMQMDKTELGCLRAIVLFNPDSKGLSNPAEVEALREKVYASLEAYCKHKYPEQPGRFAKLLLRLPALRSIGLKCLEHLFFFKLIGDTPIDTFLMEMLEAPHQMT
Method in brief: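 HEK293T cells expressing Nurr1 and RXRα fused to reporter fragments were dosed with compound for 8 hours. Complex formation was read as fluorescence intensity and analysed as gain of signal against DMSO as baseline.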

Measured: AC50

Chain of E-selectin (Homo sapiens) (P16581 whole entry, looked up): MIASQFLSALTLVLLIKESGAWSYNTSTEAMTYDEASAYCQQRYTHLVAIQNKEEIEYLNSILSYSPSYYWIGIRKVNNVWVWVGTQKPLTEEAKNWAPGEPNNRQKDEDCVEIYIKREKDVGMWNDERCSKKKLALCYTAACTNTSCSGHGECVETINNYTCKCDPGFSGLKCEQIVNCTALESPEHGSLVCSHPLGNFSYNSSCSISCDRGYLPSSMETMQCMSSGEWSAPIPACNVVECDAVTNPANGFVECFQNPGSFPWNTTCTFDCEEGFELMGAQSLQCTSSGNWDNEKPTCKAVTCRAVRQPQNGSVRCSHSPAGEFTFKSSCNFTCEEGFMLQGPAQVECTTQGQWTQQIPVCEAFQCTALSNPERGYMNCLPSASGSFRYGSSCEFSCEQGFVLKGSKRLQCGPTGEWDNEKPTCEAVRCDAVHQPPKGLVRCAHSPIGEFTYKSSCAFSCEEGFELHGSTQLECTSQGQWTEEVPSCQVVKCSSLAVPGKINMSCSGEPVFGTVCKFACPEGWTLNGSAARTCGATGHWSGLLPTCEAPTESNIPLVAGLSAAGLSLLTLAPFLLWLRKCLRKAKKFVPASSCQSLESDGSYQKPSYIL

CCCCCCCCCCC1CO1 (stereo not drawn)
active: [1] 30.8 µM | [2] 34.8 µM | [3] 36.9 µM | [4] 36.2 µM | [5] 30.1 µM | [6] 34.7 µM | [10] 30.2 µM | [11] 30.3 µM | [12] 36.1 µM | [13] 37.5 µM | [14] 31.7 µM | [15] 38.5 µM | [16] 20 µM | [17] 20 µM
inactive: [7] | [8] | [9] | [18]

CO[Si](CCCNCCN)(OC)OC
inactive: [19]

COC(=O)[C@]1(C)CCC[C@@]2(C)[C@H]1CC=C1C=C(C(C)C)CC[C@@H]12
active: [20] 71.6 µM

C1=CCC=C1
inactive: [20]

CCCCCCC1CCC(=O)O1 (stereo not drawn)
inactive: [19]

CN(C)c1ccc(C(c2ccccc2)c2ccc(N(C)C)cc2)cc1
inactive: [4] | [5] | [7] | [8] | [9] | [11] | [15]
active: [1] 2 µM | [2] 20 µM | [3] 8.42 µM | [6] 5.36 µM | [10] 7.33 µM | [12] 15.6 µM | [13] 15.2 µM | [14] 13.2 µM | [16] 14.2 µM | [17] 11.3 µM | [18] 8.09 µM

Cc1cccnc1
not listed: [19] | [20]
inactive: all other assays above

CCCOCCC
inactive: [19]

Cc1cc(-n2nc3ccc(Cl)cc3n2)c(O)c(C(C)(C)C)c1
active: [5] 1.37 µM
not listed: [20]
inactive: all other assays above
